Test results taken from the supplement of paper PMC6897291.
Structures can show the parent of a compound that is named as a salt.

These compounds were tested on U-2932 (assay: growth inhibition by drug alone (1 - RLU/untreated control) (fraction); higher = stronger inhibition). Settings: 10 nM; time (day): 4; 177Lu-lilotomab satetraxetan 0 ug/ml.
Method in brief: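 Compound doses on the pre-printed Selleck Cambridge Cancer Compound library plates were 10/100 nM for RIVA cells and 10/1,000 nM for U-2932 cells, seeded at 3,000 cells/well. Before seeding, cells were washed after 18 h with or without a radiolabelled anti-CD37 antibody conjugate (~600 MBq/mg; 0.5 µg/ml RIVA, 1 µg/ml U-2932). Growth inhibition was derived from RealTime-Glo luminescence relative to untreated no-drug control wells. Readings were taken daily starting on day 3, each after 1 h at 37°C, and each well's RLU was divided by the mean of 48 such wells per plate and subtracted from 1.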
With CNCc1ccc(-c2[nH]c3cc(F)cc4c3c2CCNC4=O)cc1 the “growth inhibition by drug alone” value was 0.0535. In the case of O=C(O)c1ccc(-c2c[nH]c3ncc(-c4ccccc4)cc23)cc1C1CCCC1, the “growth inhibition by drug alone” value is reported as 0.0154. CC(=O)c1c(C)c2cnc(Nc3ccc(N4CCNCC4)cn3)nc2n(C2CCCC2)c1=O was tested, and the “growth inhibition by drug alone” value was 0.0389. CCN(CC)CCCCNc1ncc2cc(-c3cc(OC)cc(OC)c3)c(NC(=O)NC(C)(C)C)nc2n1 was tested, and the “growth inhibition by drug alone” value was -0.118. For CCC(C)(C)C(=O)O[C@H]1C[C@@H](C)C=C2C=C[C@H](C)[C@H](CC[C@@H]3C[C@@H](O)CC(=O)O3)[C@H]21 [Simvastatin (Zocor)], the “growth inhibition by drug alone” value was -0.0759. CC[C@H](Nc1ncnc2[nH]cnc12)c1nc2cccc(F)c2c(=O)n1-c1ccccc1 was tested, and the “growth inhibition by drug alone” value was -0.000402. With CC(C=CC(=O)NO)=CC(C)C(=O)c1ccc(N(C)C)cc1 (stereo not drawn) [Trichostatin A (TSA)] the “growth inhibition by drug alone” value was 0.0558. For COc1ccc2c3n(c(=NC(=O)c4cccnc4)nc2c1OC)CCN3, the “growth inhibition by drug alone” value was 0.0853. For NC(=O)c1ccc(-c2nc(-c3ccccn3)c(-c3ccc4c(c3)OCO4)[nH]2)cc1, the “growth inhibition by drug alone” value was 0.0821. With CNC(=O)c1cc(Oc2ccc(NC(=O)Nc3ccc(Cl)c(C(F)(F)F)c3)c(F)c2)ccn1 [Regorafenib (BAY 73-4506)] the “growth inhibition by drug alone” value was 0.0913. For Cc1cnc(Nc2ccc(OCCN3CCCC3)cc2)nc1Nc1cccc(S(=O)(=O)NC(C)(C)C)c1, the “growth inhibition by drug alone” value was -0.0523. With CCOc1ccc(Nc2nc(-c3c(C)nc4ccccn34)cs2)cc1 the “growth inhibition by drug alone” value was 0.209. For CC(C)C[C@H](NC(=O)[C@H](Cc1ccccc1)NC(=O)c1cnccn1)B(O)O [Bortezomib (Velcade)], the “growth inhibition by drug alone” value was 0.971. With O=C1CN2Cc3c(ccc(Cl)c3Cl)N=C2N1 [Anagrelide] the “growth inhibition by drug alone” value was 0.0814. Cc1cc(Nc2cc(N3CCN(C)CC3)nc(/C=C/c3ccccc3)n2)n[nH]1 was tested, and the “growth inhibition by drug alone” value was -0.0558. With CCc1cc(Nc2nccc(-c3c(-c4ccc(OC)c(C(=O)Nc5c(F)cccc5F)c4)nc4ccccn34)n2)c(OC)cc1N1CCC(N2CCN(S(C)(=O)=O)CC2)CC1 the “growth inhibition by drug alone” value was -0.0848. With O=C1CN2Cc3c(ccc(Cl)c3Cl)N=C2N1 [Anagrelide hydrochloride] the “growth inhibition by drug alone” value was 0.0554. For O=C(NCCCNc1nc(Nc2cccc(NC(=O)N3CCCC3)c2)ncc1I)c1cccs1, the “growth inhibition by drug alone” value was 0.14. For CCC[C@H](NC(=O)/C(C#N)=C/c1cccc(Br)n1)c1ccccc1, the “growth inhibition by drug alone” value was 0.0652. In the case of COc1cc2nc(N3CCCN(C)CC3)nc(NC3CCN(Cc4ccccc4)CC3)c2cc1OC, the “growth inhibition by drug alone” value is reported as 0.0539. In the case of C#Cc1cccc(Nc2ncnc3cc(OCCOC)c(OCCOC)cc23)c1 [Erlotinib HCl], the “growth inhibition by drug alone” value is reported as 0.251. With CN(C)c1ccccc1CN1CCCN(Cc2ccccc2N(C)C)C1c1ccncc1 the “growth inhibition by drug alone” value was 0.0484. In the case of COc1cc2c(NC3CCN(C)CC3)nc(N3CCCN(C)CC3)nc2cc1OCCCN(C)C, the “growth inhibition by drug alone” value is reported as -0.0188. COc1ccc(COc2cc3oc(=O)c4cc(C(C)O)ccc4c3cc2OC)cc1 (stereo not drawn) [Palomid 529] was tested, and the “growth inhibition by drug alone” value was 0.0194. In the case of CO[C@@H](C(=O)N1Cc2[nH]nc(NC(=O)c3ccc(N4CCN(C)CC4)cc3)c2C1)c1ccccc1, the “growth inhibition by drug alone” value is reported as -0.0423. Cn1cc(C2=C(c3ccc(Cl)cc3Cl)C(=O)NC2=O)c2ccccc21 was tested, and the “growth inhibition by drug alone” value was 0.00823. CCc1ccc(CCOc2ccc(CC3SC(=O)NC3=O)cc2)nc1 (stereo not drawn) [Pioglitazone (Actos)] was tested, and the “growth inhibition by drug alone” value was -0.125. In the case of O=C(O)C1(C(=O)O)CCC1.[NH2-].[NH2-].[Pt+2] [Carboplatin], the “growth inhibition by drug alone” value is reported as -0.0103. With CS(=O)(=O)c1ccc(C(=O)Nc2ccc(Cl)c(-c3ccccn3)c2)c(Cl)c1 [Vismodegib (GDC-0449)] the “growth inhibition by drug alone” value was 0.072. With OCCn1cc(-c2ccc3c(c2)CC/C3=N\O)c(-c2ccncc2)n1 the “growth inhibition by drug alone” value was -0.0312. With CC[C@@H]1C(=O)N(C)c2cnc(Nc3ccc(C(=O)NC4CCN(C)CC4)cc3OC)nc2N1C1CCCC1 the “growth inhibition by drug alone” value was 0.844. With CC[C@]1(O)C[C@H]2CN(CCc3c([nH]c4ccccc34)[C@@](C(=O)OC)(c3cc4c(cc3OC)N(C=O)[C@H]3[C@@](O)(C(=O)OC)[C@H](OC(C)=O)[C@]5(CC)C=CCN6CC[C@]43[C@@H]65)C2)C1 [Vincristine] the “growth inhibition by drug alone” value was 0.954. For CC(C)(C)c1ccc(S(=O)(=O)/C=C/C#N)cc1, the “growth inhibition by drug alone” value was 0.0673. With Cc1cn(-c2cc(NC(=O)c3ccc(C)c(Nc4nccc(-c5cccnc5)n4)c3)cc(C(F)(F)F)c2)cn1 [Nilotinib (AMN-107)] the “growth inhibition by drug alone” value was 0.0185. In the case of CC(C)(C#N)c1cc(Cn2cncn2)cc(C(C)(C)C#N)c1 [Anastrozole], the “growth inhibition by drug alone” value is reported as 0.0583. For C=CCn1c(=O)c2cnc(Nc3ccc(N4CCN(C)CC4)cc3)nc2n1-c1cccc(C(C)(C)O)n1, the “growth inhibition by drug alone” value was 0.069. Cn1cnc(N)c2ncnc1-2 [3-Methyladenine] was tested, and the “growth inhibition by drug alone” value was 0.0365. CCc1c2c(nc3ccc(OC(=O)N4CCC(N5CCCCC5)CC4)cc13)-c1cc3c(c(=O)n1C2)COC(=O)[C@]3(O)CC [Irinotecan HCl Trihydrate (Campto)] was tested, and the “growth inhibition by drug alone” value was -0.0323.
